{"source": "PubChem BioAssay (NCI)", "note": "Compounds without any hit were thinned out: in the full panel of roughly 83,000, 20% have a hit.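 How to read the values: 0–100, growth inhibition (40 = 60% inhibited); 0, no net growth; -100 to 0, cell death (-40 = 40% of starting cells died; -100 = all dead).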 A number with no mark means an inactive call. Activity calls are given as the source filed them.", "data": [{"system": "SNB-19 CNS", "assay": "NCI-60 one-dose screen, 48 h (100 = growth as untreated, 0 = no growth, -100 = all killed)", "conditions": "10 µM unless noted", "experimental": "Growth inhibition of the SNB-19 human tumor cell line is measured as a screen for anti-cancer activity. Cells are grown in 96 well plates and exposed to the test compound for 48 hours. Compounds are tested at a single concentration, which is 10^-5 M for most compounds. The reported endpoint is percent growth (GI% or GIPRCNT), where numbers from 0 - 100% represent growth inhibition, and numbers from -100% - 0 represent cell death. For example, a value of 40 represents 60% growth inhibition. A value of 0 means no net growth occurred over the course of the experiment. A value of -40 indicates 40% of cells at the beginning of the experiment died by the end of the experiment. A value of -100 means all cells are dead at the end of the experiment.\nNCI-60 Human Tumor Cell Lines Screen was performed using the standard one-dose NCI protocol, which is described in more detail at https://dtp.cancer.gov/discovery_development/nci-60/default.htm.\nCompounds with GIPRCNT values below 10 were considered active. Activity score was based on GIPRCNT using the following formula: […]\nScore is 0 for GIPRCNT values of 100 or above, 50 for GIPRCNT values of 0, and 100 for GIPRCNT values of -100.", "values": [{"smiles": "O=C(/C=C(O)/C=C/c1ccc(SC(F)(F)F)cc1)/C=C/c1ccc(SC(F)(F)F)cc1", "growth": "90.3%"}, {"smiles": "COc1ccc(C(C)=O)c(OC)c1", "growth": "100%"}, {"smiles": "O=c1ccc(-c2nc(N3CCOCC3)c3ccccc3n2)c[nH]1", "growth": "98.7%"}, {"smiles": "N#Cc1c(NC(=O)NCc2ccccc2)sc2c1CCCCC2", "growth": "28.2%"}, {"smiles": "COc1ccc(-c2nc([C@@H](C)Sc3nc(N)cc(N)n3)c(C)s2)cc1OCCN1CCOCC1", "growth": "91.3%"}, {"smiles": "CCN(CC)CC[n+]1cc2cc(OC)c(OC)cc2c2ccc3cc4c(cc3c21)OCO4", "growth": "14.5%"}, {"smiles": "CCOc1cccc(-c2nc(N)nc(Nc3ccccc3SSc3ccccc3Nc3nc(N)nc(-c4cccc(OCC)c4)n3)n2)c1", "growth": "55.1%"}, {"smiles": "COc1ccc2[nH]c(O)c(/C=c3/cc4c(c(-c5ccc(F)cc5)n3)=Nc3ccccc3-4)c2c1", "growth": "78%"}, {"smiles": "C[C@H]1[C@H]2[C@H]3CC[C@@H]4[C@@]5(C)CC[C@H](O)C(C)(C)[C@@H]5CC[C@@]4(C)[C@]3(C)CC[C@]23CO[C@]1(C)[C@@H](C(=O)/C=C\\c1ccco1)C3", "growth": "75.3%"}, {"smiles": "Cn1c(-c2c(N)n(CCCN3CCOCC3)c3nc(C#N)c(C#N)nc23)nc2ccccc21", "growth": "76.1%"}, {"smiles": "O=C(/C(=C\\c1ccc([N+](=O)[O-])cc1)S(=O)Cc1ccc(Cl)cc1)c1ccc(Cl)cc1", "note": "(stereo not given)", "growth": "71.6%"}, {"smiles": "CC(=O)OC[C@]12CC[C@@H](C(=O)CBr)[C@@H]1[C@H]1CC[C@@H]3[C@@]4(C)CC[C@H](OC(C)=O)C(C)(C)[C@@H]4CC[C@@]3(C)[C@]1(C)CC2", "growth": "114%"}, {"smiles": "C#Cc1cccc(NC(=O)c2cccc(NC(=O)CCl)c2)c1", "growth": "11.5% [8.25 µM]"}, {"smiles": "CC(=O)N1c2ccccc2NC2=C(C(=O)NC2(C)C)C1c1ccco1", "note": "(stereo not given)", "growth": "81.2%"}, {"smiles": "Oc1ccc(C2c3ccccc3Oc3ccccc32)c2cccnc12", "growth": "26.7%"}, {"smiles": "C=C1C(=O)O[C@H]2[C@H]1CC/C(CNC(=O)C(C)c1ccc(CC(C)C)cc1)=C\\CC[C@@]1(C)O[C@@H]21", "note": "(stereo not given in full)", "growth": "48.9%"}, {"smiles": "C=C1C(=O)O[C@H]2[C@H]1CC/C(COC(=O)NCc1c[nH]c3ccc(Br)cc13)=C\\CC[C@@]1(C)O[C@@H]21", "growth": "40.2%"}, {"smiles": "CCN(CC)CCOc1ccc(NC(=O)C(C(C)C)N2C(=O)/C(=C/c3ccc(Br)cc3)SC2=S)cc1", "note": "(stereo not given)", "growth": "57.6%"}, {"smiles": "O=C(NCCc1ccccc1)Nc1ccc2cc3ccc(NC(=O)NCCc4ccccc4)cc3nc2c1", "growth": "-31.8% (active)"}, {"smiles": "CN1CCN(C(=O)[C@]23CCC(C)(C)C[C@H]2C2=CC[C@@H]4[C@@]5(C)C/C(=C/c6ccncc6)C(=O)C(C)(C)[C@@H]5CC[C@@]4(C)[C@]2(C)CC3)CC1", "growth": "61.2%"}, {"smiles": "COc1cc2c(c(OC)c1OC)CCC(c1cccc(NC(=O)c3cccc(Br)c3)c1)O2", "note": "(stereo not given)", "growth": "94.5%"}, {"smiles": "O=C1c2ccc3c4c(ccc(c24)C(=O)N1CCCNCc1ccccc1F)C(=O)N(CCCNCc1ccccc1F)C3=O", "growth": "-64.3% (active)"}, {"smiles": "COc1ccc(Cc2cnc(NC(=O)c3ccc4c(c3)OCCO4)s2)cc1", "growth": "37.7%"}, {"smiles": "N#CC1=C(N)Oc2c(cnn2-c2ccc([N+](=O)[O-])cc2[N+](=O)[O-])C1c1ccccc1", "note": "(stereo not given)", "growth": "104%"}, {"smiles": "CC(C)(C)CC(C)(C)n1nnnc1C(NC12CC3CC(CC(C3)C1)C2)c1ccccc1", "note": "(stereo not given)", "growth": "90.5%"}, {"smiles": "Cc1cccc(NC(=O)Nc2ccc(-n3cnc4cc(-c5ccc(O)cc5)ccc43)cc2)c1", "growth": "28%"}, {"smiles": "COc1ccc(/C=C/C(=O)Nc2cc(/C=C\\c3cc(OC)c(OC)c(OC)c3)cc(OC)c2OC)cc1OC", "growth": "46.2%"}, {"smiles": "Cc1cc2nc3c4cccc(O)c4n(CCN(C)C)c3nc2cc1C", "growth": "38.4%"}, {"smiles": "CCN(CC)c1ccc(C(=O)c2ccccc2)cc1", "growth": "97.7%"}, {"smiles": "Fc1ccc(-c2cn3c(nc4ccccc43)c(-c3ccccc3)n2)cc1", "growth": "103%"}, {"smiles": "CC1(C)NCCC[C@]2(C)[C@H]3CC[C@@H]4[C@H]5[C@H](C(=O)/C=C/c6ccco6)CC[C@]5(CO)CC[C@@]4(C)[C@]3(C)CC[C@@H]12", "growth": "94.2%"}, {"smiles": "O=S(=O)(NCCNc1nccc(-c2c(-c3cccc(O)c3)nc3occn23)n1)c1cccc(F)c1", "growth": "102%"}, {"smiles": "COc1ccc(-c2cnc3c(-c4cccc5cnccc45)cnn3c2)cc1", "growth": "47.2%"}, {"smiles": "O=S(=O)(NCCNc1nccc(-c2c(-c3cccc(O)c3)nc3occn23)n1)c1ccc(Cl)cc1", "growth": "118%"}, {"smiles": "CC(=O)Nc1ccc(-n2cnc3cc(-c4ccc(OCCN5CCCCC5)cc4)ccc32)cc1", "growth": "88%"}, {"smiles": "Clc1ccc(-c2ccc(CNCC3CCNCC3)o2)c(-c2ccccc2)c1", "growth": "-68.1% (active)"}, {"smiles": "C=C1C(=O)O[C@H]2[C@H]1CC/C(CNC(=O)/C=C/c1ccccc1)=C\\CC[C@@]1(C)O[C@@H]21", "growth": "52.5%"}, {"smiles": "CCc1c2c(nc3ccc(OCc4ccc(B(O)O)cc4)cc13)-c1cc3c(c(=O)n1C2)COC(=O)[C@]3(O)CC", "growth": "8.1% (active)"}, {"smiles": "O=C(Cn1c[n+](CC(=O)c2ccc([N+](=O)[O-])cc2)c2ccccc21)Nc1cccc2cccnc12", "growth": "37.5%"}, {"smiles": "C=C1C(=O)O[C@H]2[C@H]1CC/C(COC(=O)NCC(C)c1ccc(CC(C)C)cc1)=C\\CC[C@@]1(C)O[C@@H]21", "note": "(stereo not given in full)", "growth": "36.9%"}]}]}
